Among all 5,500 compounds or so, about 2,000 (36%) were called active. Another 18% or so got no clear call; they are omitted. Some of the results follow. A number with no mark means an inactive call. Rule as the data show it: active = normalized growth mostly below about 0.91 (no sharp cut-off); inconclusive = no clear call, values can overlap the other calls; inactive = mostly above about 0.92.
Assay: chemical genetic growth profiling, strain panel (AID 1159580);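 also: tested at 20 µM; growth read once vehicle control cultures reached saturation at 30 °C; 1 = growth at the plate median or of vehicle wells; lower values mean less growth of the strain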
Conditions: S. cerevisiae deletion strains, growth OD
[1] = locus YAL040C, strain CLN3, hits give low values
[2] = locus YCL061C, strain MRC1 (second series), hits give low values
[3] = locus YDR363W, strain ESC2, hits give low values
[4] = locus YER002W, strain NOP16, hits give low values
[5] = locus YMR263W, strain SAP30, hits give low values
[6] = locus YNL128W, strain TEP1, hits give low values
[7] = locus YNL175C, strain NOP13, hits give low values
[8] = locus YNL197C, strain WHI3, hits give low values
[9] = locus YNL224C, strain SQS1, hits give low values
[10] = locus YOR083W, strain WHI5 (second series), hits give low values

Compound | normalized growth [1] | normalized growth [2] | normalized growth [3] | normalized growth [4] | normalized growth (locus YGR229C, strain SMI1, hits give low values) | normalized growth [5] | normalized growth (locus YMR307W, strain GAS1, hits give low values) | normalized growth [6] | normalized growth (locus YNL153C, strain GIM3, hits give low values) | normalized growth [7] | normalized growth [8] | normalized growth [9] | normalized growth [10] | normalized growth (locus YPL055C, strain LGE1, hits give low values) | normalized growth (locus YPL241C, strain CIN2, hits give low values) | normalized growth (locus YAL013W, strain DEP1, hits give low values) | normalized growth (locus YDR150W, strain NUM1, hits give low values) | normalized growth (locus YNL322C, strain KRE1, hits give low values)
CC(CCc1ccc(O)cc1)NCCc1ccc(O)c(O)c1 (stereo not drawn) | 1.01 | 0.812 (active) | 0.969 | 0.993 | 0.708 (active) | 1.01 | 0.947 | 1.01 | 0.944 | 1.01 | 1.03 | 1.02 | 0.98 | 0.756 (active) | 0.927 (active) |  |  | 
CNCCc1ccc(O)c(O)c1 | 0.991 | 0.956 | 1.03 | 1 |  | 1 |  | 0.996 |  | 1 | 1.02 | 1 | 0.976 |  |  | 0.964 | 0.922 (active) | 0.979

— PubChem BioAssay AID1159580 (chemical genetic matrix, 2015)
